Most compounds without a hit are left out; they make up all but 0.84% or so of the library.
PPARg SRC1 recr: promotes SRC-1 coactivator recruitment by human PPARgamma; activation, % at 8 µM; PPARgamma-SRC-1 coactivator recruitment biochemical assay; AID 631; P37231; hit rate 0.41% among 200,000; in the data active = activation above about 19%;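 note: 0% = DMSO and 100% = reference agonist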
Target sequence (P37231 whole entry, looked up): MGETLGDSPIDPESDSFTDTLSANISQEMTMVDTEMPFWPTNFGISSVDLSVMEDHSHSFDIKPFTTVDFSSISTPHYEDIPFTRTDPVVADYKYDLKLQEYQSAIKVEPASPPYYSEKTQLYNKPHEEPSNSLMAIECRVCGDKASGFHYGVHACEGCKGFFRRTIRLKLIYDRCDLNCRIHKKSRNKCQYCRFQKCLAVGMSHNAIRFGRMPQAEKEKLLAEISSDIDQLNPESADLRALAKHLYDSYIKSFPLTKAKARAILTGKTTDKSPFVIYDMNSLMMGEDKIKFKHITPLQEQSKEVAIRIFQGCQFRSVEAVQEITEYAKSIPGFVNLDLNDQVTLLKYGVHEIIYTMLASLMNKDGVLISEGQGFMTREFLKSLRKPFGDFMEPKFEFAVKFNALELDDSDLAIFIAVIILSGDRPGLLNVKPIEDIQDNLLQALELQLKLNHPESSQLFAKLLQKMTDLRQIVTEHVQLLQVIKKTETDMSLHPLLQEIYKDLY
PPARg SRC-2 ag: PPARgamma-driven SRC-2 recruitment agonism; P37231; activation, % at 8 µM; PPARgamma LBD-SRC-2 recruitment, biochemical; AID 1032; hit rate 0.34% among 200,000; in the data active = activation above about 22%;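 note: 0% = vehicle and 100% = reference agonist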
SRC3 TRFRET art: counter-screen for PPARgamma SRC-3 recruitment agonists: TR-FRET artefact; PPARgamma/SRC-3 format; hits give high values; TR-FRET ratio at 8 µM; AID 1048; hit rate 0.39% among 99,000
TR-FRET SRC-2 ct: TR-FRET artefact, counter-screen to PPARgamma/SRC-2 agonist assay; hits give high values; TR-FRET ratio at 8 µM; hit rate 0.4% among 200,000; AID 1049
PPARg SRC-3 ag: promotes SRC-3 coactivator recruitment by human PPARgamma | P37231 | biochemical PPARgamma/SRC-3 coactivator recruitment assay | activation, % at 8 µM | hit rate 0.26% among 200,000; in the data active = activation above about 23%;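 note: 0% = DMSO and 100% = reference agonist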
SRC1 TRFRET art: flags TR-FRET format artefacts in PPARgamma SRC-1 recruitment agonist screen; TR-FRET detection artefact counter-screen, emission ratio; hits give high values; TR-FRET ratio at 8 µM; hit rate 0.34% among 99,000; AID 1051; in the data active = TR-FRET ratio above about 2300
Starred values were filed as active, the others as inactive. Cut-off read from the data, not from the text of the source, unless noted: active = TR-FRET ratio above about 2000; inactive = the rest.

What do the screens show for `Cc1ccccc1Nc1scc(-c2ccc(Cl)cc2)[n+]1-c1ccccc1C`?
PPARg SRC1 recr: 5.1; PPARg SRC-2 ag: 9.1; SRC3 TRFRET art: 1661; TR-FRET SRC-2 ct: 2007*; PPARg SRC-3 ag: 8.6; SRC1 TRFRET art: 2015

Results for CN(C)S(=O)(=O)c1cccc(NC(=O)c2cc(-c3cccs3)nn2-c2cccc(Cl)c2)c1 ?
PPARg SRC1 recr: 10.9; PPARg SRC-2 ag: 8.8; SRC3 TRFRET art: 2416*; TR-FRET SRC-2 ct: 2193*; PPARg SRC-3 ag: 8.5; SRC1 TRFRET art: 2166

Results for O=C(Nc1cccc(S(=O)(=O)NC2=NCCCCC2)c1)c1cc(-c2ccc(Cl)cc2)nc2ccccc12 ?
PPARg SRC1 recr: 0.4; PPARg SRC-2 ag: 9.0; SRC3 TRFRET art: 2132*; TR-FRET SRC-2 ct: 1927; PPARg SRC-3 ag: 4.0; SRC1 TRFRET art: 2062

Results for CC(=O)Oc1cccc(N2C(=O)c3ccc(C(=O)Nc4c[nH]c(=O)[nH]c4=O)cc3C2=O)c1 ?
PPARg SRC1 recr: 7.9; PPARg SRC-2 ag: 11.1; SRC3 TRFRET art: 1564; TR-FRET SRC-2 ct: 1829; PPARg SRC-3 ag: 4.7; SRC1 TRFRET art: 1945

Results for CSc1ccc(/C=C/C(=O)c2ccc(NC(=O)C(C)C)cc2)cc1 ?
PPARg SRC1 recr: -4.8; PPARg SRC-2 ag: 7.9; TR-FRET SRC-2 ct: 1546; PPARg SRC-3 ag: 0.3

What do the screens show for `Cc1ccc(C(=O)OCC(=O)c2ccc[nH]2)s1`?
PPARg SRC1 recr: -6.4; PPARg SRC-2 ag: -1.5; SRC3 TRFRET art: 1557; TR-FRET SRC-2 ct: 1546; PPARg SRC-3 ag: 2.0; SRC1 TRFRET art: 1844

How did O=C(/C=C/c1ccc(Br)cc1)c1ccc(NC(=O)c2ccco2)cc1 do in these assays?
PPARg SRC1 recr: 3.5; PPARg SRC-2 ag: 0.6; SRC3 TRFRET art: 14077*; TR-FRET SRC-2 ct: 5699*; PPARg SRC-3 ag: 5.7; SRC1 TRFRET art: 2646*

How did O=C(N/N=C/c1ccccc1)c1sccc1OCc1ccc(F)cc1 do in these assays?
PPARg SRC1 recr: 5.5; PPARg SRC-2 ag: -2.2; TR-FRET SRC-2 ct: 1470; PPARg SRC-3 ag: 0.8

Results for Clc1ccc(-c2ccnc(-n3cccc3)n2)s1 ?
PPARg SRC1 recr: 0.5; PPARg SRC-2 ag: 7.4; SRC3 TRFRET art: 1708; TR-FRET SRC-2 ct: 1522; PPARg SRC-3 ag: 6.2; SRC1 TRFRET art: 1910

What do the screens show for `O=C(Nc1ccc2oc(-c3ccncc3)nc2c1)c1ccc(F)cc1`?
PPARg SRC1 recr: 9.1; PPARg SRC-2 ag: 6.9; SRC3 TRFRET art: 1522; TR-FRET SRC-2 ct: 1538; PPARg SRC-3 ag: 8.6; SRC1 TRFRET art: 1768

What do the screens show for `CCOC(=O)c1c(NC(=O)C(C)Sc2cccc[n+]2[O-])sc2c1CCN(Cc1ccccc1)C2` (stereo unspecified)?
PPARg SRC1 recr: 4.8; PPARg SRC-2 ag: 8.2; SRC3 TRFRET art: 1688; TR-FRET SRC-2 ct: 1644; PPARg SRC-3 ag: 3.0; SRC1 TRFRET art: 1633

How did COc1c(OC)c(O)c2c(=O)cc(-c3c(O)cccc3O)oc2c1OC do in these assays?
PPARg SRC1 recr: 21.3*; PPARg SRC-2 ag: 2.0; SRC3 TRFRET art: 1661; TR-FRET SRC-2 ct: 1598; PPARg SRC-3 ag: -0.1; SRC1 TRFRET art: 1922

What do the screens show for `COc1ccc2nc(C)cc(SCC(=O)NNC(=O)COc3ccc(C)cc3)c2c1`?
PPARg SRC1 recr: 15.6; PPARg SRC-2 ag: 16.1; TR-FRET SRC-2 ct: 1879; PPARg SRC-3 ag: 11.0

What do the screens show for `CSc1nc(SCC(=O)NC(c2ccccc2)c2ccccc2)c2c3c(sc2n1)CN(C)CC3`?
PPARg SRC1 recr: 8.1; PPARg SRC-2 ag: 8.1; TR-FRET SRC-2 ct: 2069*; PPARg SRC-3 ag: 4.4

How did Cc1ccc(C(=O)N/C(=C/c2ccc(F)cc2)C(=O)NCc2ccncc2)cc1 do in these assays?
PPARg SRC1 recr: 0.3; PPARg SRC-2 ag: -2.7; SRC3 TRFRET art: 1654; TR-FRET SRC-2 ct: 1440; PPARg SRC-3 ag: 0.5; SRC1 TRFRET art: 1878

What do the screens show for `COc1ccc2nc(C)cc(SCC(=O)Nc3c(C)cc(C)cc3C)c2c1`?
PPARg SRC1 recr: 32.2*; PPARg SRC-2 ag: 12.1; TR-FRET SRC-2 ct: 1613; PPARg SRC-3 ag: 6.9

Results for CC(Nc1ccc(Cl)cc1)c1cc(Cl)ccc1O (stereo unspecified) ?
PPARg SRC1 recr: 1.2; PPARg SRC-2 ag: 3.9; TR-FRET SRC-2 ct: 1301; PPARg SRC-3 ag: 7.0

How did Clc1cccc2sc(N3CCN(c4ccccc4)CC3)nc12 do in these assays?
PPARg SRC1 recr: 1.4; PPARg SRC-2 ag: 28.1*; SRC3 TRFRET art: 1618; TR-FRET SRC-2 ct: 1671; PPARg SRC-3 ag: -1.3; SRC1 TRFRET art: 2030

How did COc1ccc(Cn2c(-c3ccc(C)cc3)nc3c(c(=O)c4ccccc4n3C)c2=O)cc1 do in these assays?
PPARg SRC1 recr: 4.5; PPARg SRC-2 ag: 29.1*; SRC3 TRFRET art: 1508; TR-FRET SRC-2 ct: 2131*; PPARg SRC-3 ag: -0.2; SRC1 TRFRET art: 2030
